PubChem BioAssay

These compounds were tested on XIP peptide (Xip251-270) binding (assay: small-molecule binders of XIP peptide, primary screen, biochemical, small-molecule microarray, fluorescence 635/667 nm, 0.1 µg/mL protein (AID 1182)). Settings: fluorescent protein binding, 635 nm, higher = more signal, called active from +8 up or from −8 down.

Composite z-score, inactive:
COc1ccc(O[C@H]2C=C[C@@H](c3ccccc3)O[C@@H]2CON=C2[C@H]3CCn4c(=O)n(-c5ccccc5)c(=O)n4[C@H]3[C@H](O)[C@@H]3O[C@H]23)cc1 -0.454
C[C@@H](c1ccccc1)N1C(=O)[C@H]2[C@H]3[C@H](O)[C@H](O)CC(=NOCc4ccccc4)[C@H]3CC[C@H]2C1=O -0.0218
O=C1C[C@@H](O)[C@@H](O)[C@@H]2[C@@H]3C(=O)N(c4cccc(Oc5ccccc5)c4)C(=O)[C@@H]3CC[C@H]12 0.0532
O=c1n(Cc2cc3c(cc2Cl)OCO3)c(=O)n2n1CC[C@@H]1C(=NOCc3ccccc3)[C@H]3O[C@H]3[C@@H](O)[C@@H]12 0.0872
COC(=O)CC=C[C@@H](C)[C@@H](C=NO[C@H](C)c1cn([C@@H]2COC[C@H]2O)nn1)NS(=O)(=O)c1ccc(C)cc1 -0.362
CCOC(=O)[C@H](CC(C)C)NC(=O)CCC1CC(OC(=O)NCc2cccc3ccccc23)CC2(CCCC(COC(=O)NCCOC)O2)O1 (some centres undefined) -0.182
CON=Cc1ccc(C(=O)N2[C@H](c3ccc(C)cc3)[C@@H](C)CC[C@H]2C(=O)OC)cc1 -0.288
CO[C@H]1COC(=O)[C@H](C)NC(=O)CC=C[C@@H](C)[C@H](OC)COC(=O)[C@@H](OCc2ccccc2)C=C[C@@H]1C -0.296
C#CCCCON=C1[C@H]2CCn3c(=O)n(-c4ccccc4)c(=O)n3[C@H]2[C@H](O)[C@@H]2O[C@H]12 0.245
